An excerpt weighted towards active compounds, which were near 3.5% of everything screened.
GPR151 activ: activates the human receptor GPR151; Q8TDV0; PathHunter beta-arrestin GPR151 cells, luminescence; activation, % at 11.2 µM; 650,000 compounds, 1% hits; in the data active means activation above about 4.9%
TEAD-YAP block: TEAD-YAP interaction inhibition | 640,000 compounds, 1.4% hits | HEK-TIYL cells, TEAD-Gal4/YAP UAS-luciferase luminescence | inhibition, % at 9.12 µM; in the data active means inhibition above about 32%
FBW7 activator: human FBW7 E3 ligase activation, primary screen | Q969H0 | AlphaScreen FBW7–phospho-cyclin E peptide binding, activator screen | normalized activity (activation), % at 26.1 µM | 650,000 compounds, 0.13% hits | AID 1259310; in the data active means normalized activity above about 1.9%;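 further: purified mutant Fbw7 with reduced substrate affinity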
Target sequence (Q969H0 whole entry, looked up): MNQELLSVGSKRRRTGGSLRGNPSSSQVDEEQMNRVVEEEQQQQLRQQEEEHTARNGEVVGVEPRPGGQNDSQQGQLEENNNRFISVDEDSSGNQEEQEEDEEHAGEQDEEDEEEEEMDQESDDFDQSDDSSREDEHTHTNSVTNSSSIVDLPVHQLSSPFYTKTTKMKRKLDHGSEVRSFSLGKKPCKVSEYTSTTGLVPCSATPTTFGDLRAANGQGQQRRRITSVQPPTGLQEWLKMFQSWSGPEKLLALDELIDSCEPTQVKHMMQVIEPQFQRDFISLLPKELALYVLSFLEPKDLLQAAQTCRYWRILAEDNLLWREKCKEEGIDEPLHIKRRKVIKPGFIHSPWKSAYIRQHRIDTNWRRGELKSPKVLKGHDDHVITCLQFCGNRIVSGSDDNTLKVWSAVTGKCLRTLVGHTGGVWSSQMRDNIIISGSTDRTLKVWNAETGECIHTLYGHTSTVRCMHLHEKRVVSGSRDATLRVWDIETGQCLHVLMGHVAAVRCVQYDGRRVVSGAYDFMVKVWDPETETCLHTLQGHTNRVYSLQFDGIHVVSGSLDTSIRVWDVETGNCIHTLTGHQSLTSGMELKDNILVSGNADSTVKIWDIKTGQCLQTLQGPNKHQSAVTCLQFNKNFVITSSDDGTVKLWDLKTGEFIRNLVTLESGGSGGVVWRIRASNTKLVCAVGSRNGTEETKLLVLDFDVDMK
MITF inh: human MITF inhibition, primary screen. O75030. AlphaScreen MITF homodimerization, bead proximity signal. inhibition, % at 2.6 µM. 650,000 compounds, 0.91% hits. AID 1259374; in the data active means inhibition above about 50%
Large screens that a line does not name were inactive; ! = repeats disagree.

COCCCNc1c(-c2ccc(Cl)cc2)c(=O)c1=O	TEAD-YAP block 48
CSc1ccc(CNc2ncc(-c3cccc([N+](=O)[O-])c3)n2C)cc1	none
Cc1ccccc1C(=O)Nc1ccccc1N	none
O=C(Nc1cccc(O)c1)c1scc2c1CCCC2	TEAD-YAP block 79
c1ccc2[nH]c(CNc3nc(N4CCOCC4)nc4c3ncn4C3CCCCC3)nc2c1	TEAD-YAP block 74
CC(C)NC(=O)c1ccc2c(c1)N(C)CCS2	none
COc1cc(/C=C2/C(=O)ON=C2c2ccccc2)ccc1O	MITF inh 69
COc1ccc(-n2nc3c(c2NC(=O)c2cc([N+](=O)[O-])ccc2Cl)CS(=O)(=O)C3)cc1	TEAD-YAP block 73
COc1ccc(S(=O)(=O)NC2CCCCC2)cc1	none
O=C(N1CCN(c2ccccc2F)CC1)N1c2ccccc2Sc2ccccc21	TEAD-YAP block 63.6
O=C(/C=C/Nc1ccccc1I)c1ccccc1	TEAD-YAP block 91.2
CC1=CC(C)(C)NC(=S)N1c1ccc(Cl)cc1	none
Cc1cc(NCc2cccc(C(F)(F)F)c2)nc(N2CCCC2CO)n1 (stereo unspecified)	TEAD-YAP block 42
O=C(NN1C(=O)C2C3C=CC(C3)C2C1=O)c1ccc(Cl)cc1Cl (stereo unspecified)	none
c1ccc(COC2CCCN(Cc3nc(-c4cccs4)no3)C2)nc1 (stereo unspecified)	none
Oc1ccc(-c2csc(NCc3ccccc3)n2)cc1O	none
Cc1nc2c(C(=O)NCc3cccnc3)cnn2c(C)c1Cc1cccc(Cl)c1	none
COc1cccc(C(=O)/C=C/Nc2ccc(F)cc2F)c1	TEAD-YAP block 71.0
COc1cccc(Nc2nnc(SCC(=O)NNC(=O)c3ccccn3)s2)c1	TEAD-YAP block 79.3
N#Cc1c(NC(NC(=O)c2cccc(F)c2)(C(F)(F)F)C(F)(F)F)sc2c1CCCC2	none
Cc1ccc(N(CC(O)Cn2c3ccccc3c3ccccc32)S(=O)(=O)c2ccc(C)cc2)cc1 (stereo unspecified)	none
COc1cccc(C2NC(=O)NC(C)=C2C(=O)Nc2ccc(F)cc2)c1OC (stereo unspecified)	TEAD-YAP block 43
O=C(CCCSc1ccc(Cl)cc1)Nc1nc(-c2ccccn2)cs1	TEAD-YAP block 39
COc1cc(COCC(O)CN2CCN(c3ccccc3F)CC2)cc(OC)c1OC (stereo unspecified)	none
Cc1ccc(NC(=O)/C(=C/c2ccccc2)NC(=O)c2ccccc2)cc1F	none
O=C(Nc1ccc2c(c1)OCO2)N1CCCC(c2nnc(Cc3ccccc3)s2)C1 (stereo unspecified)	none
COCCNC(=O)c1ccc2c(c1)NC(=O)C(CSCc1cccc(Cl)c1)N2 (stereo unspecified)	none
CSc1ccccc1NC(=O)c1ccc(S(=O)(=O)c2ccccc2Cl)c([N+](=O)[O-])c1	none
CC(C)(C)c1ccc(C(=O)Nc2sccc2C(N)=O)cc1	TEAD-YAP block 69
O=C(NC1CCCCCC1)c1cccc2[nH]ncc12	TEAD-YAP block 84
CN1CCN(CC(=O)N/N=C\c2ccsc2)CC1	none
Cc1ccccc1-n1nnnc1Sc1ccc([N+](=O)[O-])c2cnccc12	TEAD-YAP block 44.0
COc1ccc(Br)cc1CN(C)Cn1nc(C)c([N+](=O)[O-])c1C	none
C=CCNC(=O)CSc1nnc(-c2ccccn2)n1-c1ccccc1Cl	none
COc1cc(/C=C(/NC(=O)c2ccccc2)C(=O)Nc2ccc(Br)c(C)c2)cc(OC)c1OC	none
CCCCSc1nnc(-c2ccc3c(c2)OCO3)n1C	FBW7 activator 2.1
O=C(Nc1cccc(Oc2ccc(C(=O)O)c(C(=O)O)c2)c1)c1ccc([N+](=O)[O-])cc1	none
CCCCN(CC)S(=O)(=O)c1ccc(C(=O)Nc2ccc3sc(C)nc3c2)cc1	TEAD-YAP block 53
Nc1cccc(-c2nc3ccc(N)cc3[nH]2)c1	none
COc1cccc(Cn2c(C)c(CNC3CCC(C)CC3)c(C(=O)O)c2C)c1 (stereo unspecified)	none
CCOc1cc(C#N)c(NC(=O)c2cccs2)cc1OCC	TEAD-YAP block 48.0
CC(C)n1c(NCCN2CCOCC2)nc2c(Nc3ccc(N4CCOCC4)cc3)ncnc21	none
O=C(Nc1nccs1)c1cc2ccccc2o1	TEAD-YAP block 58
O=C(CSc1ccc(-c2ccc3c(c2)OCCO3)nn1)N1CCc2ccccc21	none
O=C(O)c1ccc(N/N=C/c2c(F)cccc2Cl)cc1	TEAD-YAP block 36.1
Cc1nc(N2CCCN(C)CC2)c2c(-c3cccs3)csc2n1	none
CCCCC(=O)NC(c1ccc2c(c1)OCO2)c1cc(Cl)c2cccnc2c1O (stereo unspecified)	none
CC(=O)c1cn(CC(=O)Nc2ccccc2)c2ccccc12	none
COc1cccc(OC)c1C(=O)Nc1ccc([N+](=O)[O-])cn1	none
Fc1cccc(NCc2ccc(Br)o2)c1N1CCC2(CC1)OCCO2	none
CCC1=Nc2cc(C(=O)NCCCOC)ccc2Sc2ccccc21	TEAD-YAP block 57
CCOCCCNC(=O)c1ccc2c(c1)N=C(CC)c1ccccc1S2	TEAD-YAP block 58
Cc1ccc(S(=O)(=O)Nc2ccccc2C(=O)Nc2nc(-c3ccccc3)cs2)cc1	TEAD-YAP block 34
COc1cccc(/C=N/NC(=O)c2cccc(Cn3cccn3)c2)c1O	none
Fc1cc(-c2ccnc(Nc3cccc(CN4CCOCC4)c3)n2)cc(N2CCOCC2)c1	TEAD-YAP block 53
COc1ccc(-c2c(Nc3ccc(C)c(F)c3)c(=O)c2=O)cc1	MITF inh 79
COc1cc([N+](=O)[O-])ccc1N/C=C/C(=O)c1cccs1	TEAD-YAP block 79.6
CC(=O)c1cn(CC(=O)NCCOc2ccc(Cl)cc2)c2ccccc12	TEAD-YAP block 39.7
Cc1cc(N2CCCC2)nc(Nc2ccc(NS(=O)(=O)c3ccc(F)cc3)cc2)n1	TEAD-YAP block 57
CCOC(=O)C1(CCCc2ccccc2)CCN(C(=O)CSc2ncccn2)CC1	none
Cc1cccc(NC(=O)C(C)N2Cc3ccccc3C2=O)n1 (stereo unspecified)	none
COc1ccc(/C=C(/C#N)c2cccc([N+](=O)[O-])c2)c(OC)c1	none
O=C(CC1NC2CCCCC2NC1=O)Nc1cccc(Cl)c1 (stereo unspecified)	none
Cn1nc(-c2ccc(OCC(N)=O)cc2)c2ccccc2c1=O	none
CCCN1C(=O)C2(OCCO2)c2ccccc21	none
COc1ccc(O)c(/C=N/Nc2ccccn2)c1	MITF inh 73
O=C1CC(c2ccc(Br)cc2)=NO1	none
CNC(=O)c1ccc(-c2cccc(Cl)c2)nc1NCC1CC1	none
CC(=O)c1ccc(NC(=O)Nc2cccc(C(=O)O)c2)cc1	TEAD-YAP block 51.3

Bioassay records (PubChem BioAssay)
